# Measurements taken from PubChem BioAssay.
# Calls of active or inactive are those of the source.
# What was measured:
# [1] = system: PRMT1 (protein arginine N-methyltransferase 1); test: PRMT1 binders on small-molecule microarrays, primary screen, biochemical, small-molecule microarray, 635 nm fluorescence (AID 1088); conditions: small-molecule microarray binding, higher = more signal;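 also: binding of Prmt1 protein to compounds spotted on small-molecule microarray slides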
# [2] = yeast growth modulation, basal conditions, primary screen, YJM789 clinical isolate, OD600, 24 h (AID 1089);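 also: growth of clinical yeast isolate S. cerevisiae YJM 789 seeded 1000 cells per well; test concentration not given here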; conditions: S. cerevisiae YJM789 growth, higher = more signal, called active from +8 up or from −8 down
# [3] = fission yeast growth modulation, primary screen, strain 972, OD600, 24 h, no modulator (AID 1090);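 also: basal condition with compound alone and no growth modifier present; test concentration not given here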; conditions: S. pombe 972 growth, higher = more signal, called active from +8 up or from −8 down
# [4] = S. cerevisiae growth modulation with rapamycin, primary screen, strain BY4716, OD600, 96 h (AID 1091); conditions: higher = more signal, called active from +8 up or from −8 down; also: test concentration not given here
# [5] = molecular target: Torsin-1A-interacting protein 2 (Homo sapiens) (UniProt Q8NFQ8); test: LULL1 binders on small-molecule microarray, primary screen, cell lysate, human LULL1 lysate, 635/667 nm fluorescence (AID 1092); conditions: hLULL1 lysate binding, 635 nm fluorescence, higher = more signal;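 also: probe is lysate of COS7 cells overexpressing human LULL1; score merges per-feature 667 nm fluorescence with signal-to-noise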
# [6] = E. coli growth modulation, two-sided OD650, primary screen, E. coli filamentation project, strain DRC41, 24 h (AID 1093); conditions: OD650, 24 h, higher = more signal, called active from +8 up or from −8 down;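 also: MC1000 strain lacking acrAB efflux and sulA so SOS filamentation is blocked; test concentration not given here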
# [7] = small-molecule microarray binders of probe aLefty2, primary screen, biochemical, biotinylated probe, 635/667 nm fluorescence (AID 1094); conditions: higher = more signal;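 also: score merges spot fluorescence near 667 nm with spot signal-to-noise ratio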
# [8] = system: Noggin (protein binding on small-molecule microarray); test: Noggin binders on small-molecule microarray, primary screen, biochemical, 635/667 nm fluorescence (AID 1095); conditions: 635 nm fluorescence, higher = more signal;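 also: score merges 667 nm feature fluorescence with signal to noise over triplicate slides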
# [9] = molecular target: Neurogenic locus notch homolog protein 3 (Homo sapiens) (UniProt Q9UM47); test: NOTCH3 binders on small-molecule microarray, primary screen, biochemical, 635/667 nm fluorescence (AID 1096); conditions: NOTCH3 binding, 635 nm fluorescence, higher = more signal
# [10] = small-molecule microarray binders of probe aEGFR, primary screen, biochemical, biotinylated probe, 635/667 nm fluorescence (AID 1097); conditions: higher = more signal;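 also: probe is a biotinylated anti-EGFR antibody binding compounds printed on slides; score combines fluorescence near 667 nm and signal to noise of each spot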
# [11] = system: Plasmodium falciparum Sir2 (PF13_0152, Sir2A); test: pfSir2 binders on small-molecule microarrays, primary screen, biochemical, small-molecule microarray, 635 nm fluorescence (AID 1098); conditions: small-molecule microarray binding, fluorescence 635 nm; higher = more signal;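 also: score merges spot fluorescence intensity with its signal-to-noise ratio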
# [12] = small-molecule microarray binders of probe aDKK1, primary screen, biochemical, biotinylated probe, 635/667 nm fluorescence (AID 1099); conditions: higher = more signal;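 also: score merges 667nm spot fluorescence with signal to noise across triplicate slides; reference of the scale not given here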
# [13] = small-molecule microarray binders of probe aCHRDL2, primary screen, biochemical, biotinylated probe, 635/667 nm fluorescence (AID 1100); conditions: higher = more signal
# [14] = splicing luciferase reporter signal modulators, primary screen, spliceosome inhibition project, cell-based, HEK293, splice +/- reporter (AID 1101); conditions: luminescence, 24 h, higher = more signal, called active from +8 up or from −8 down;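 also: HEK293 cells carrying a splicing-competent luciferase reporter gene; test concentration not given here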
# [15] = molecular target: Fibroblast growth factor 10 (Homo sapiens) (UniProt O15520); test: FGF10 binders on small-molecule microarrays, primary screen, biochemical, small-molecule microarray, 635 nm fluorescence (AID 1102); conditions: FGF10 binding, fluorescence 635 nm, higher = more signal
# [16] = system: glycogen synthase kinase-3 (GSK3A per assay name; protocol says GSK3B); test: GSK3 binders on small-molecule microarrays, primary screen, biochemical, small-molecule microarray, 635 nm fluorescence, GSK3A (AID 1103); conditions: small-molecule microarray binding, fluorescence 635 nm; higher = more signal; also: the record names both GSK3A and GSK3B
# [17] = molecular target: Epidermal growth factor receptor (Homo sapiens) (UniProt P00533); test: EGFR binders on small-molecule microarrays, primary screen, biochemical, small-molecule microarray, 635 nm fluorescence (AID 1104); conditions: EGFR binding, higher = more signal;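 also: score merges 667 nm emission intensity with spot signal to noise over triplicate slides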
# [18] = molecular target: Follistatin-related protein 3 (Homo sapiens) (UniProt O95633); test: FSTL3 binders on small-molecule microarrays, primary screen, biochemical, small-molecule microarray, 635 nm fluorescence (AID 1105); conditions: FSTL3 binding, higher = more signal;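 also: score merges emission near 667 nm and signal to noise per printed spot across three slides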
# [19] = molecular target: Dickkopf-related protein 1 (Homo sapiens) (UniProt O94907); test: DKK1 binders on small-molecule microarrays, primary screen, biochemical, small-molecule microarray, 635 nm fluorescence scan (AID 1106); conditions: DKK1 binding, higher = more signal;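 also: score merges emission near 667 nm with signal to noise over three replicate slides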
# [20] = system: Inhibin beta A chain (activin A); test: INHBA (activin A) binders on microarrays, primary screen, biochemical, small-molecule microarray, 635 nm fluorescence scan (AID 1107); conditions: small-molecule microarray binding, higher = more signal;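 also: mouse activin A protein probed at 4.33 µg/mL on printed slides; score merges bound-protein fluorescence near 667 nm with spot signal-to-noise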
# Sequence of Epidermal growth factor receptor (Homo sapiens) (P00533 whole entry, looked up): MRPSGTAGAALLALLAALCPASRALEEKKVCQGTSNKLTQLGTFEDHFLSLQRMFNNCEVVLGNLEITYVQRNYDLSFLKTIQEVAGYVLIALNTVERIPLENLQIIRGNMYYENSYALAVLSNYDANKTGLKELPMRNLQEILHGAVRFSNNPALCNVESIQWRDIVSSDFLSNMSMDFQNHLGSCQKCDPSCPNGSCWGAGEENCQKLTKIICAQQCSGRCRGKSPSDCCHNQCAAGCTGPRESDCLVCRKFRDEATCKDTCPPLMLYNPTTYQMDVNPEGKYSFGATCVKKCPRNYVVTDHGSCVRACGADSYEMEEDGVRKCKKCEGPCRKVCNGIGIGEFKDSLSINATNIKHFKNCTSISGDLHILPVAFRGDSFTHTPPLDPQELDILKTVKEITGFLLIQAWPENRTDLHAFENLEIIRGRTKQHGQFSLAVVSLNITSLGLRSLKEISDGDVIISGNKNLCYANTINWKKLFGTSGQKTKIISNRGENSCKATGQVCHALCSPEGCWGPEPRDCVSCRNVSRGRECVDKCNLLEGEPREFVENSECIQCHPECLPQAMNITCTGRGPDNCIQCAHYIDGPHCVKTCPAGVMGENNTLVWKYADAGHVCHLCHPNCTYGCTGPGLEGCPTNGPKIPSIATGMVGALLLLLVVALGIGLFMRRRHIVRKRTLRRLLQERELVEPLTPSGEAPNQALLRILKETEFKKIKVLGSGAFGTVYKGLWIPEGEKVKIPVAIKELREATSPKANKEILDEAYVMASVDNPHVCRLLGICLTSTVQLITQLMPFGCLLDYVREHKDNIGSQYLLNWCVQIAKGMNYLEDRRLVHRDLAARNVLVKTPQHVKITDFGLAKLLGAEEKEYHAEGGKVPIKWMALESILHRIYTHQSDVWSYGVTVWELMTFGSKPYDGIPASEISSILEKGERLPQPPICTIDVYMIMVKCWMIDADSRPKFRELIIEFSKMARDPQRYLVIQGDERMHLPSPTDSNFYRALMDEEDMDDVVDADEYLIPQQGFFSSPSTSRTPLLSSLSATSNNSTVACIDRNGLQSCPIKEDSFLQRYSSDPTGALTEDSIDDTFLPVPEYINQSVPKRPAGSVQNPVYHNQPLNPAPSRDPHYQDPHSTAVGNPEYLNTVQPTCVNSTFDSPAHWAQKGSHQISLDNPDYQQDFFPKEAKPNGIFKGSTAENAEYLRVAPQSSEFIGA
# Sequence of Follistatin-related protein 3 (Homo sapiens) (O95633 whole entry, looked up): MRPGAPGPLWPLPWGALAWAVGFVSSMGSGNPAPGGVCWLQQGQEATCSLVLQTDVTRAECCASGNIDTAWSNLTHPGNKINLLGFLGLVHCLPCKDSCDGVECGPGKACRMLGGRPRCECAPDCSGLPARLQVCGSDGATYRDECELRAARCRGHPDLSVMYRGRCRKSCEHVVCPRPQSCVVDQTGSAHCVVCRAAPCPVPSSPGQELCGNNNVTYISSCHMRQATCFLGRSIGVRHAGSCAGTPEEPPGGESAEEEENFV
# Sequence of Neurogenic locus notch homolog protein 3 (Homo sapiens) (Q9UM47 whole entry, looked up): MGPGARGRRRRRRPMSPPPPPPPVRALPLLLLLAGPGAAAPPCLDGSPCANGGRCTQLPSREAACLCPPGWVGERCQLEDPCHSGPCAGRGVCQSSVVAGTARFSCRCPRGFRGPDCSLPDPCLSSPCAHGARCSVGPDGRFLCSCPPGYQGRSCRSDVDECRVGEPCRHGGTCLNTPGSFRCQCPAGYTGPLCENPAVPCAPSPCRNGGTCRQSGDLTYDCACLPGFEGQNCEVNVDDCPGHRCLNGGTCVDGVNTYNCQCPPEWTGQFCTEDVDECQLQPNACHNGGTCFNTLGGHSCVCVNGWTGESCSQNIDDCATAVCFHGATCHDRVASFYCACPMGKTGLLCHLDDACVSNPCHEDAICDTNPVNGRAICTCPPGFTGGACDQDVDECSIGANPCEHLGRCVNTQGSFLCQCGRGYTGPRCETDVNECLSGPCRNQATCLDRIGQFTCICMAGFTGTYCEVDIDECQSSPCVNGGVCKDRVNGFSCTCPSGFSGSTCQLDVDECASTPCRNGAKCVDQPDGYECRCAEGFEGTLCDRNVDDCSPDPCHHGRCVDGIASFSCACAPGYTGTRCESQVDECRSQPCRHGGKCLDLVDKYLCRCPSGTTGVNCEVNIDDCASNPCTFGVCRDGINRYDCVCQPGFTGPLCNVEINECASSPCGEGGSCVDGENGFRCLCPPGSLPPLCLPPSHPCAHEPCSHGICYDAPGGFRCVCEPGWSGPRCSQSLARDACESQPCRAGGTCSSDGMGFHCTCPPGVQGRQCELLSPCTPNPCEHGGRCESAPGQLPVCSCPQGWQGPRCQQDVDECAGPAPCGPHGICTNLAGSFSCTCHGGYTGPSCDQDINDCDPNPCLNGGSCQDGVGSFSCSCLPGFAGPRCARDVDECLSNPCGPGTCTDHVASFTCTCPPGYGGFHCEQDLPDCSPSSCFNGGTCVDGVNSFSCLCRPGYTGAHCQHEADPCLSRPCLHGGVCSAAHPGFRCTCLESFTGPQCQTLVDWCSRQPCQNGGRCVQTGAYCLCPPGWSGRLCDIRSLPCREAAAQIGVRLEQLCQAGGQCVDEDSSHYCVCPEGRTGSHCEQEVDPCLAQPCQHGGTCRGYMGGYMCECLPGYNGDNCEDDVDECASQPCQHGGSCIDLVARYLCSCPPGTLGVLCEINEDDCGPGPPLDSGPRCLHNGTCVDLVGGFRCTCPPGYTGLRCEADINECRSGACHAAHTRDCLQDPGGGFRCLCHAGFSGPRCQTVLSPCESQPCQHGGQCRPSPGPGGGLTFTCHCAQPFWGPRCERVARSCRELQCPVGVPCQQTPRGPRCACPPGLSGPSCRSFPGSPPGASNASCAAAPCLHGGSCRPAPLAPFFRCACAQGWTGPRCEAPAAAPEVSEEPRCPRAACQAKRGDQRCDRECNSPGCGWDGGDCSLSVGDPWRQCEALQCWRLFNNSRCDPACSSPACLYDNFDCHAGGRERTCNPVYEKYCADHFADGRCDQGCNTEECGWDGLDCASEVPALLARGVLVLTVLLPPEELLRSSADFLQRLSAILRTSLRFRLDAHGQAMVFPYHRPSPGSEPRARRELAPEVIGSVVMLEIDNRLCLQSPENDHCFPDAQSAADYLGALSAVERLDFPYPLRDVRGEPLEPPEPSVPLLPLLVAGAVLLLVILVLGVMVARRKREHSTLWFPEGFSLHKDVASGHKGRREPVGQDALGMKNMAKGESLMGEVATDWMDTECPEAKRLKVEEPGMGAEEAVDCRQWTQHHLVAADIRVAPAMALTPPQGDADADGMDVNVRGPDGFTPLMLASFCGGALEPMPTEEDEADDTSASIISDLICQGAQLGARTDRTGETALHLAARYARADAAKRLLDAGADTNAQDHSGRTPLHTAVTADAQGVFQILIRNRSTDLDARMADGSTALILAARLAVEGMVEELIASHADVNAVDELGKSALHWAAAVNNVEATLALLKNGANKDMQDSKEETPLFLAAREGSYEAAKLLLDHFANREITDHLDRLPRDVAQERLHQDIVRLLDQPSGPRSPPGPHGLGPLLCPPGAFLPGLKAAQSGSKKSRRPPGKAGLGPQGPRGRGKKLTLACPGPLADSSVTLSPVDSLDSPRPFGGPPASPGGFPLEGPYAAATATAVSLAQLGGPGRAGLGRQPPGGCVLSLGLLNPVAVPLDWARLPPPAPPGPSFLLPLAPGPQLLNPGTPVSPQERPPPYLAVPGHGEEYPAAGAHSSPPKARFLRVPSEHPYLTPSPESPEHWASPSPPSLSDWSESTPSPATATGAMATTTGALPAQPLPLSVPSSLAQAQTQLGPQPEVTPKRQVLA
# Sequence of Dickkopf-related protein 1 (Homo sapiens) (O94907 whole entry, looked up): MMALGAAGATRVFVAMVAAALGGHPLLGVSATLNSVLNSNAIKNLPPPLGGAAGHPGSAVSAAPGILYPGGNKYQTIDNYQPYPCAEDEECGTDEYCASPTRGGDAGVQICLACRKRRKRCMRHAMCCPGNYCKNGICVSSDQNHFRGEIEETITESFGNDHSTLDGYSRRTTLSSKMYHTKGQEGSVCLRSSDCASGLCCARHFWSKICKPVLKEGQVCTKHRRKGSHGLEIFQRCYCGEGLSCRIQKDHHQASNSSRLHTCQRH
# Sequence of Fibroblast growth factor 10 (Homo sapiens) (O15520 whole entry, looked up): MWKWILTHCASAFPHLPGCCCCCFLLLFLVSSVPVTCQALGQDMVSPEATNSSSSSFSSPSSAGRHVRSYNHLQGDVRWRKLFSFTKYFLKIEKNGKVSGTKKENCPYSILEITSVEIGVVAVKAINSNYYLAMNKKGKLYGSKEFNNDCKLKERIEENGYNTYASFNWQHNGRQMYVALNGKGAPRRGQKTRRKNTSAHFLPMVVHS
# Sequence of Torsin-1A-interacting protein 2 (Homo sapiens) (Q8NFQ8 whole entry, looked up): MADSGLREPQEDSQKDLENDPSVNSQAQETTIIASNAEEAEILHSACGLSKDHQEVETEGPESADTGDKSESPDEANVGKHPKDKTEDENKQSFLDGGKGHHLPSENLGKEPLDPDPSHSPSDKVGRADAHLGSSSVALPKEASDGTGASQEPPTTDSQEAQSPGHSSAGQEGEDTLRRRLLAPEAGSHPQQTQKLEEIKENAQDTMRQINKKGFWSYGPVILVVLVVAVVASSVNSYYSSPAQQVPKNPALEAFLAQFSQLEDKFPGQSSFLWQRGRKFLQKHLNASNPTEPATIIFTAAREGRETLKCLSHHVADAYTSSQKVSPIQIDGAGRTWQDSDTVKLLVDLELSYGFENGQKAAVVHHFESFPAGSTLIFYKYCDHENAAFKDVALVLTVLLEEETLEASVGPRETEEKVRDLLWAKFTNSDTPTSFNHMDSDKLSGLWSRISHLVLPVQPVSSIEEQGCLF
SMILES,composite z-score [1],z-score [2],z-score [3],z-score [4],composite z-score [5],z-score [6],composite z-score [7],composite z-score [8],composite z-score [9],composite z-score [10],composite z-score [11],composite z-score [12],composite z-score [13],z-score [14],composite z-score [15],composite z-score [16],composite z-score [17],composite z-score [18],composite z-score [19],composite z-score [20]
O=C1C2C=CC(C(O)c3c(F)cccc3Cl)N(Nc3ccccc3F)C2C(=O)N1c1ccccc1 (stereo not given),0.0998,0.232 (inactive),1.03 (inactive),0.722 (inactive),2.98,-0.744 (inactive),0.17,0.0424,1.05,0.196,0.537,0.923,1.09,1.4 (inactive),1.28,0.533,-0.0195,0.551,-0.62,0.87
[N-]=[N+]=Nc1ccccc1[C@H]1OC(c2ccc(OCCCO)cc2)=N[C@@]1(CCS(=O)(=O)c1ccccc1)C(=O)NCc1ccccc1,1.57,-0.832 (inactive),0.342 (inactive),2.23 (inactive),3.63,-0.443 (inactive),0.154,0.669,1.1,0.174,0.91,0.812,0.988,-0.431 (inactive),1.18,1.32,0.258,1.14,0.584,1.05
C=C(CCCC)/C(=C/C[C@H](OC(C)=O)c1ccccc1OCCO)c1cnc2ccccc2c1,1.32,0.617 (inactive),-0.654 (inactive),0.826 (inactive),1.15,0.02 (inactive),-0.235,0.788,1.1,-0.142,0.593,-0.278,-0.114,1.81 (inactive),0.931,-0.0183,0.0674,0.747,0.277,1.52
CN1C(=O)C2C=CC(C(O)c3ccc(F)cc3)N(N(c3ccccc3)c3ccccc3)C2C1=O (stereo not given),0.672,0.0729 (inactive),0.91 (inactive),0.0933 (inactive),1.86,-1.2 (inactive),0.0606,0.3,0.121,-0.0234,1.46,0.303,1.03,1.9 (inactive),0.103,0.0581,-0.329,0.549,-0.742,0.984
CCOC(=O)C1=CCC(c2ccc(F)cc2)N(S(=O)(=O)c2ccc(C)cc2)C1 (stereo not given),0.249,0.265 (inactive),0.639 (inactive),1.68 (inactive),0.799,-0.704 (inactive),-0.0396,-0.0456,0.284,-0.0839,0.12,0.582,0.291,0.0136 (inactive),-0.0564,0.265,0.192,0.249,0.127,1.01
